# Among all 350,000 compounds or so, about 450 (0.13%) were called active. A selection follows. Results with a measured potency or affinity are listed apart. Unmarked numbers belong to inactive results. How the calls were made is not given here.
# Assay: inhibitors of VEEV TC-83 cytopathic effect, confirmation, Vero cells (AID 588727)
# Conditions: VEEV TC-83 cytopathic effect inhibition, at 20 µM; hits give high values unless noted
row,Compound,inhibition
1,CNc1nc(C)c(C#N)c(-c2ccccc2)c1C(C)=O,0.76%
2,CC[C@]12c3[nH]c4ccccc4c3CCN1C(=O)C(CC(=O)NCCC1=CCCCC1)C[C@@H]2C(=O)N1CCN(C(=O)c2ccco2)CC1 (stereo partly specified),inactive
3,CC(C)c1c(C(=O)N/N=C/c2ccc(OCc3ccccc3)cc2)nnn1-c1nonc1N,2.29%
4,FC(F)(F)c1cccc(Cc2noc(CN(Cc3ccccn3)CC3CCCO3)n2)c1 (stereo unspecified),6.18%
5,CCc1ccccc1NC(=O)C1=CN2CCS(=O)(=O)N=C2C=C1,4.92%
6,COC(=O)c1ccc(CSc2ccccc2NC(=S)Nc2cccc(SC)c2)o1,5.66%
7,COC(=O)[C@@H](Cc1ccccc1)NC(=O)CC[C@H]1O[C@@H](n2cc(C)c(=O)[nH]c2=O)C[C@@H]1O,inactive
8,Cc1sc2nc(SCC(=O)c3cccs3)n(Cc3ccco3)c(=O)c2c1C,0.85%
9,C=CCn1c(SCC(=O)c2cccs2)nc2sc(C)cc2c1=O,5.28%
10,CCOCCCNC(=O)c1cn(C)c(=O)c2cc(OC)c(OC)cc12,2.15%
11,c1ccc(C(c2c[nH]c3ccccc23)c2c[nH]c3ccccc23)nc1,6.07%
12,COC(=O)c1sccc1NC(=O)c1c(-c2ccccc2)noc1C,0.71%
13,CCOCc1nnc(NC(=O)c2c(-c3ccccc3)noc2C)s1,2.18%
14,CCOC(=O)c1c(-c2cccc(C)c2)csc1NC(=O)C1CC=CCC1C(=O)O (stereo unspecified),1.95%
15,CCC(CC)c1nnc(NC(=O)c2c(-c3ccccc3)noc2C)s1,inactive
16,CCOC(=O)c1c(-c2ccc(F)cc2)csc1NC(=O)c1c(-c2ccccc2)noc1C,9.91%
17,COC(=O)c1c(-c2ccccc2)noc1C,inactive
18,Cn1c(=O)c2c(nc(OCc3cccnc3)n2Cc2c(F)cccc2Cl)n(C)c1=O,inactive
19,Cc1ccc(NC(=O)C2CC(=O)N(c3ccc4c(c3)OCCO4)C2)nc1 (stereo unspecified),0.81%
20,COc1ccc(NC(=O)c2cc(S(=O)(=O)Nc3ccc(OC)cc3)cs2)cc1,1.17%
21,O=C1CCc2cc(S(=O)(=O)N3CCC(C(=O)NC4CCCCCCC4)CC3)ccc2N1,0.11%
22,CC1CCCCN1C(=O)CSc1nc(N)cc(=O)[nH]1 (stereo unspecified),0.79%
23,COC(=O)Cc1ccc(NC(=S)NCCSc2ccc(C)cc2)cc1,0.04%
24,CCOC(=O)c1cnc(N2CCOCC2)[nH]c1=O,inactive

row,Compound,inhibition
1,O=c1ccc(Cl)cn1Cc1ccccc1F,0.68%
2,CCCNC(=O)CSc1nnc(NC(=O)C2CC(=O)N(c3ccccc3OC)C2)s1 (stereo unspecified),0.13%
3,CN(C)CCCNc1nc(N)c([N+](=O)[O-])c(NC2CCCCC2)n1,1.04%
4,Nc1nc(NCCO)nc(NC2CCCCC2)c1[N+](=O)[O-],3.17%
5,OCC1CCCCN1C(=S)NCc1ccco1 (stereo unspecified),2.33%
6,O=C(NNC(=O)c1ccc2ccccc2c1)c1cccc(F)c1,0.5%
7,COc1ccccc1NS(=O)(=O)c1ccc(C(=O)N2CCN(c3ccccn3)CC2)cc1,12.1%
8,COc1cc2cc(CN(CCO)S(=O)(=O)c3ccccc3)c(=O)[nH]c2cc1OC,2.19%
9,CCOC(=O)C(CC)n1cnc2sc3c(c2c1=O)CCC3 (stereo unspecified),2.46%
10,COc1ccc(/C=C/C(=O)c2cc(Cl)cc(Cl)c2O)c(OC)c1,0.43%
11,CCNc1ccc(Br)cc(C(=O)/C=C/c2ccccc2Cl)c1=O,2.29%
12,CN(C)/C=C/C(=O)/C=C/c1ccc(Cl)cc1Cl,inactive
13,CCc1ccc(/C=C/C(=O)c2cc(Br)ccc(=O)c2O)cc1,2.12%
14,CC(=O)Nc1ccc(S(=O)(=O)Nc2ccc3c(c2)OCO3)cc1,inactive
15,Cc1ccc(-c2cc(C(=O)NCCCn3ccnc3)c3ccccc3n2)s1,10.3%
16,CC(OC(=O)Cn1cnc2ccccc2c1=O)C(=O)N(C)c1ccccc1 (stereo unspecified),1.86%
17,Cc1cc(SCC(=O)c2cc3ccccc3o2)nc2ccccc12,inactive
18,COc1ccc(NC(=O)CSc2nc3ccccc3c(=O)n2CCC(=O)N2CCCCC2)cc1,10.7%
19,CCN(C(=O)c1cccc(Br)c1)c1ccccc1,1.28%
20,N#CCCn1c(-c2nonc2NC(=O)c2ccccc2Cl)nc2ccccc21,inactive
21,CCC(=O)Nc1nonc1-c1nc2ccccc2n1CC(C)C,0.38%
22,CCn1c(-c2nonc2NC(=O)c2ccccc2)nc2ccccc21,inactive
23,CC(=O)Nc1nonc1-c1nc2ccccc2n1CCC(C)C,2.19%
24,CCOc1ccccc1Nc1ccnc2cc(Cl)ccc12,0.76%

row,Compound,inhibition
1,C=C1CCN([C@@H](Cc2ccccc2)C(=O)NC2CCN(Cc3ccccc3)CC2)S(=O)(=O)c2ccccc21,inactive
2,CCCN1C2CCCC1CC(NC(=O)c1ccc(Br)cc1)C2 (stereo unspecified),0.23%
3,CCN(CC)S(=O)(=O)c1ccc(Cl)c(C(=O)OCC(=O)c2c(N)n(C)c(=O)n(C)c2=O)c1,2.96%
4,COCCCNC(=O)c1cc(C(=O)Cc2ccccc2)c[nH]1,0.38%
5,O=C(CCn1c(=S)oc2ccccc21)Nc1cccc(O)c1,1.38%
6,COc1ccc(C2c3[nH]c4ccccc4c3CCN2C(=O)c2ccc(=O)n(C)n2)c(F)c1 (stereo unspecified),1.1%
7,COc1ccc(C2c3[nH]c4ccccc4c3CCN2C(=O)c2cn3ccccc3n2)c(F)c1 (stereo unspecified),8.94%
8,CCC(CC)c1nc(C(N)=O)c2[nH]c(=O)n(-c3ccc(OC)c(OC)c3)c2n1,1.45%
9,NNc1nc(-c2ccccc2)cc(-c2ccc(Br)cc2)n1,7.9%
10,CN1OC[C@@H]2CN(C(=O)C(C)(C)C)[C@H](c3cccc(Br)c3)C[C@@H]21,inactive
11,Clc1ccc(-c2cc(C3CCNCC3)[nH]n2)cc1,0.74%
12,c1ccc2c(-c3cc(C4CCNCC4)[nH]n3)cccc2c1,6.53%
13,CC(OC(=O)c1cc(S(=O)(=O)N2CCOCC2)ccc1F)C(=O)NCC1CCCCC1 (stereo unspecified),0.1%
14,O=C(N/N=C/c1cccnc1)c1ccc(NC(=O)c2ccccc2Cl)cc1,1.2%
15,O=C(NCCN1CCN(C(=O)c2cccc(OC(F)F)c2)CC1)c1cccc(OC(F)F)c1,0.88%
16,O=C(N[C@@H]1CCC(=O)N(CC[C@H](Sc2ccc(Br)cc2)c2ccccc2)CC1)OCc1ccccc1,1.21%
17,Cc1ccc(-c2csc(NC(=O)/C=C/c3cccs3)n2)cc1C,7.86%
18,O=C(/C=C/c1cccs1)Nc1nc(-c2ccccc2)cs1,10.2%
19,COc1ccc(OC)c(/C=N/n2c(COc3ccccc3)n[nH]c2=S)c1,1.2%
20,Cc1sc(NC(=S)NC(=O)c2ccccc2)c(C#N)c1C,1.72%
21,Cc1sc(NC(=S)NC(=O)c2ccco2)c(C#N)c1C,0.86%
22,Cc1cccc(S(=O)(=O)N(C)C[C@H]2OCc3cn(nn3)CCCC(=O)N([C@@H](C)CO)C[C@@H]2C)c1,0.62%
23,O=S(=O)(c1ccc(F)cc1)N1CCC2(CC1)OCCO2,0.49%
24,COC(C[C@H](O)C[C@H](O)[C@@H](C)OCc1ccccc1)OC,0.19%

row,Compound,inhibition
1,CCn1c(C)nc2cc(C(=O)OC)ccc21,0.32%
2,CCn1c(C)nc2cc(C(=O)OCCC(F)(F)F)ccc21,8.24%
3,Cc1cc(C)nc(NS(=O)(=O)c2ccc(NC(=O)c3ccc(N4C(=O)CCC4=O)cc3)cc2)n1,inactive
4,Nc1ccn([C@@H]2O[C@H](CO)[C@@H](O)[C@H]2O)c(=O)n1,0.98%
5,Nc1ccn([C@@H]2O[C@H](CO)[C@@H](O)[C@@H]2O)c(=O)n1,inactive
6,CNC(=S)N(Cc1ccccc1)Cc1cccnc1,3.13%
7,CCOC(=O)c1c(NC(=O)CSc2nnc(-c3ccccc3)o2)sc(C(C)=O)c1C,2.08%
8,CC(OC(=O)/C=C/c1cccc(C(F)(F)F)c1)C(=O)NC1CCCCC1C (stereo unspecified),3.48%
9,Cc1ccc(NC(=O)/C(C#N)=N/Nc2ccc(C(=O)O)cc2)c(C)c1,1.78%
10,CNC(=O)C(=O)Nc1ccc(C)cc1C,0.04%
11,C/C(=N\N=C1\NC(=O)C(Cc2ccccc2)S1)c1ccccc1 (stereo unspecified),1.26%
12,CC(C)=N/N=C1/NC(=O)C(Cc2ccccc2)S1 (stereo unspecified),2.54%
13,CC(=O)/C(C#N)=C1\NC(=O)C(Cc2ccc(F)cc2)S1 (stereo unspecified),9.23%
14,CCOC(=O)c1ccc(CC2S/C(=C(\C#N)C(C)=O)NC2=O)cc1 (stereo unspecified),1.08%
15,CN1CCN(c2ccc3nccnc3c2)CC1,0.19%
16,CN1CCN(c2nc3cc(N4CCOCC4)ccc3s2)CC1,inactive
17,O=C1CNC(=O)/C(=C\c2ccc(F)cc2)N1,inactive
18,CCOC(=O)COc1cc2c3c(c(=O)oc2cc1C)CCCC3,1.83%
19,CCOC(=O)CSc1nnc(NC(=O)CN2CCCCC2)s1,inactive
20,CC(=O)Nc1ccc(S(=O)(=O)N(C)CC(=O)OC(C)C(=O)NC2(C#N)CCCCC2)cc1 (stereo unspecified),0.4%
21,COc1ccc(NC(=O)COc2ccc(CNCCCN3CCOCC3)cc2OC)cc1,inactive
22,CCOc1cc(CNCCCN2CCOCC2)ccc1OCC(=O)NC(C)(C)C,0.44%
23,CCCCn1c(=S)[nH]c2ncccc2c1=O,1.76%
24,COc1ccc(N2CCN(CCCn3c(=S)[nH]c4ncccc4c3=O)CC2)cc1,26.7%
